From PubChem BioAssay (EPA / NIEHS)
Active and inactive are the calls of the source. The calls were made as follows: active = hit-call score of the fitted dose curve at least 0.9, where 1 is the maximum; inactive = score below 0.9.

Assay: CCTE_Shafer_MEA_acute_burst_percentage_mean: CCTE's Neural Acute Assay for Percentage of Spikes in a Burst, Shafer Lab (AID 2284017);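 as to AC50: curve fitted for loss of signal so potency reflects decreased burst percentage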
Experimental: CCTE_Shafer_MEA_acute assay is conducted using Axion Biosystems 48 well microelectrode array (MEA) plates and Maestro recording system. Each well of the MEA plate contains a grid of 16 microelectrodes embedded in the culture surface. Electrically active cells, such as neurons, can be cultured over the electrodes, and electrical activity in these cells can be recorded extracellularly. The spontaneous firing of neurons is captured from each electrode on a microsecond timescale providing both temporally and spatially precise data. […] The CCTE_Shafer_MEA_acute assay uses primary cultures of rat cortical neurons. As these cultures mature over time, neural networks develop functional activity and form cohesive networks in which electrical activity can be highly coordinated. Baseline 40-minute recordings are made on days post-plating 13 or 15, followed by a secondary 40-minute recording after chemical exposure.CCTE_Shafer_MEA_acute_burst_percentage_mean is a component of the CCTE_Shafer_MEA_acute assay. It measures the percentage of spikes (action potential firing) in a single-electrode burst (temporally-clustered groups of spikes) as the number of spikes in bursts divided by the total number of spikes during a recording in a microelectrode array (MEA) using Axion Biosystems Maestro 768 channel amplifier with the AxIS adaptive spike detector. The average of the burst percentages across electrodes is calculated to report a well-level value. The recordings before and after chemical treatment are used to calculate a percent change in the mean burst percentage in each well.Data from the assay component CCTE_Shafer_MEA_acute_burst_percentage_mean was analyzed into 1 assay endpoint. This assay endpoint, CCTE_Shafer_MEA_acute_burst_percentage_mean, was analyzed in the negative analysis fitting direction relative to DMSO as the negative control and baseline of activity. Using a type of functional reporter, gain or loss-of-signal activity can be used to understand electrical activity.
Spontaneous activity in the cortical cultures was recorded using an Axion Biosystems Maestro 768 channel amplifier and Axion Integrated Studios (AxIS) v1.8 (or later) software. The amplifier recorded from all channels simultaneously (gain = 1200 x; sampling rate = 12.5 kHz/channel): raw signals were filtered with a Butterworth band-pass filter (300-5000 Hz), which filters out slower local field potentials leaving only fast potentials, i.e., "spikes", arising from extracellular currents associated with action potentials (Pine 2006; Wheeler and Nam 2011). On-line spike detection of filtered signals was conducted with the AxIS adaptive spike detector, using a threshold of 8x the root mean squared (rms) noise on each channel. Any electrodes with rms noise levels greater than 5 uV were grounded (e.g., no data were recorded). Once grounded, an electrode was grounded for the duration of the experiment. All recordings were conducted at 37 C. Wells were deemed usable if on the day of the exposure >/= 10 electrodes were active (defined as >/= 5 spikes/min). On DIV 13 or 15, a minimum of three wells from one cortical culture preparation were treated with each compound (0.03-40 uM). Prior to recording baseline activity, each mwMEA plate was placed in the Maestro at 37 C and allowed to sit for 20 min while firing rates stabilized. Baseline activity (40 min) was recorded before the addition of each compound. An additional 40 min of spontaneous activity was recorded in the presence of each compound. Changes in network parameters relative to baseline were assessed following compound treatment.

AC50, active:
CC(=O)[C@H]1CC[C@H]2[C@@H]3CC=C4C[C@@H](O)CC[C@]4(C)[C@H]3CC[C@]12C 2.98 µM
Nc1cc([N+](=O)[O-])ccc1O 23.7 µM

outcome, inactive:
C=CCOC(=O)CCC1CCCCC1
C[C@H]1C[C@@H]2[C@H]([C@@H](O)C[C@@]3(C)[C@H]2CC[C@]3(O)C(=O)CO)[C@@]2(C)C=CC(=O)C=C12
CCCCCCCCC=O
C=C[Si](OCC)(OCC)OCC
CN(C)C(=N)N=C(N)N
OC[C@H]1O[C@H](O[C@]2(CCl)O[C@H](CCl)[C@@H](O)[C@@H]2O)[C@H](O)[C@@H](O)[C@H]1Cl
COc1cc(C=O)ccc1OC(=O)C(C)C
CC[Si](OC(C)=O)(OC(C)=O)OC(C)=O
CCC(=O)OCc1ccccc1
NCCNCCN
CC(=O)OCCC(C)CC(C)(C)C (stereo unspecified)
OC1OC[C@@H](O)[C@H](O)[C@H]1O (stereo partly specified)
CC(C)(COC(=O)c1ccccc1)COC(=O)c1ccccc1
Cc1cc(C2(c3cc(C)c(O)cc3C)OS(=O)(=O)c3ccccc32)c(C)cc1O
